# Assay outcomes from PubChem.
# Shown are actives, neighbours in structure and some others; about 9.6% of the full set was active somewhere.
# Ins promoter up = MIN6 insulin promoter up-regulation; MIN6 insulin promoter-GFP reporter, high-content imaging; active compounds read high; z-score at 5 µM; 190,000 tested, 0.3% active; AID 1625;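 active = z-score above 3 at 5 µM with at least 500 cells counted in the well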
# Autophagy mod = autophagy modulation, high-content screen. MEF GFP-LC3 puncta imaging; test concentration mostly 10 µM. calls only at 10 µM (by protocol). 190,000 tested, 0.98% active. AID 463193;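 active = percentage of spot-positive cells more than 3 SD above its plate mean, without a fluorescence outlier flag or 80% toxicity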
# HCT116 PTEN-null = growth suppressors of cells with PTEN tumor suppressor deletion. HCT116 PTEN-null viability, CellTiter-Glo, 60 h; active compounds read low. viability, % at 10 µM. 140,000 tested, 1.2% active. AID 827;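 active = viability at or below a set limit, 4 SD under the median of all tested compounds, cut at about 3.7% in these data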;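 note: PTEN knockout HCT116 line with beta catenin targeted HCT116 as companion control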
# Lmaj promast = Leishmania major promastigote growth inhibition | inhibition, % at 10 µM | 200,000 tested, 9% active | Leishmania major promastigotes, resazurin fluorescence viability; in the data active = inhibition above about 50%;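 note: promastigotes grown with compound for 44 hours at 28 °C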
# INS promoter inh = TRM-6 insulin promoter activity inhibition. TRM-6 cells (human fetal islet line), insulin promoter-eGFP reporter, imaging; reporter expression induced with tamoxifen. inhibition, % at 2 µM. 130,000 tested, 0.9% active;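 active = inhibition above the mean plus 3 SD, with well images judged a real hit on visual review, cut at about 60% in these data, passing the limit was not always enough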
# HCT116 bCat-KO = beta-catenin-lacking colon tumor cell growth suppression. viability, % at 10 µM. AID 818. HCT116 beta-catenin knockout viability, CellTiter-Glo, 60 h; active compounds read low. 140,000 tested, 1.5% active;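 active = viability at or under a set limit, the compound median less 4 SD, cut at about 6% in these data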
# Numbers stand for hits; . = inactive; ? = inconclusive; / = no result given; + = active, no number.
SMILES,Ins promoter up,Autophagy mod,HCT116 PTEN-null,Lmaj promast,INS promoter inh,HCT116 bCat-KO
CCOC(=O)C(=CNc1ccccc1N1CCOCC1)C(=O)OCC,.,/,/,/,/,/
Fc1ccc(/C=N/Nc2ncnc3nc[nH]c23)cc1F,.,.,.,50.1,60.0,.
Cc1nccn1-c1ccc(C(F)(F)F)cc1[N+](=O)[O-],.,.,/,.,73,/
COCCN(C(=S)Nc1cc(C)cc(C)c1)C(C)c1cccnc1 (centres undefined),.,.,.,95.3,.,.
CCOc1ccc(C(=O)NC(=S)Nc2ccccc2N2CCC(C)CC2)cc1[N+](=O)[O-],/,.,.,.,.,.
COc1ccccc1N1CCN(C(c2cccs2)C(C)NC(=O)c2cccnc2)CC1 (centres undefined),.,.,/,.,.,/
COCCCN1CN(Cc2ccco2)CNC1=S,.,/,/,/,/,/
COc1ccc(CCn2c(=N)c(C(=O)N3CCN(C)CC3)cc3c(=O)n4ccccc4nc32)cc1,.,.,.,87.8,/,.
COc1ccc(NC(=O)C2Cc3ccccc3C(=O)O2)cc1 (centres undefined),.,/,/,/,/,/
CC(NC(=O)C(c1ccccc1)c1ccccc1)C(=O)N1CCCCC1 (centres undefined),.,.,/,51.5,.,/
CCSC1=NC(C)(C)C=C(/C=C/c2ccc(Cl)cc2Cl)N1,.,.,.,100,.,.
Cc1ccc2c(c1)[nH]c1c(N3CCN(Cc4ccccc4)CC3)ncnc12,?,.,.,97,.,.
Cc1nc(C(C)N(C)Cc2c(C(=O)N3CCCCC3)nc3c(C)cccn23)c(C)s1 (centres undefined),.,.,/,.,/,/
CCNc1cc(N2CCN(S(=O)(=O)c3ccc4c(c3)CCCC4)CC2)ccc1[N+](=O)[O-],/,.,.,.,.,.
CN(c1ccccc1C(=O)NCc1ccco1)S(C)(=O)=O,.,.,.,.,.,.
O=C(O)CSc1nnc(-c2ccccc2Br)n1-c1cccc(C(F)(F)F)c1,.,.,/,.,/,/
CSCCC(Nc1ccc(S(=O)(=O)N2CCOCC2)cc1[N+](=O)[O-])C(=O)OCC(=O)NCC(C)C (centres undefined),.,.,.,65.1,.,.
CC(C)Cc1nc(N2CCN(C(=O)c3ccco3)CC2)c(C#N)c2c1CCC2,.,.,.,51,.,.
Cc1ccc(S(=O)(=O)N/N=C\c2ccc(Cl)c([N+](=O)[O-])c2)cc1,.,.,.,.,.,.
O=C1CSC(c2cccs2)N1c1ccccc1 (centres undefined),.,.,.,.,/,.
COCC(C)n1c(COc2ccccc2F)nnc1SCC(=O)c1c(N)n(C)c(=O)n(C)c1=O (centres undefined),.,.,/,.,/,/
Cc1ccc(C2(C(F)(F)F)N=C3Sc4cc(C)ccc4N3C(=O)N2)cc1 (centres undefined),3.5,.,.,.,.,.
Cc1[nH]c2ccccc2c1C(=O)CSc1nc2cc(S(=O)(=O)N3CCCCC3)ccc2o1,.,.,.,55,/,.
Cc1cc(C)n(-c2nc(N(c3ccccc3)c3ccccc3)nc(-n3nc(C)cc3C)n2)n1,?,.,.,54,.,.
CCOc1ccc(C(C(=O)NC2CCCCC2)N(C(=O)c2ccco2)c2ccc(-n3cnnn3)c(C)c2)cc1 (centres undefined),/,.,.,.,.,.
SMILES,Ins promoter up,Autophagy mod,HCT116 PTEN-null,Lmaj promast,INS promoter inh,HCT116 bCat-KO
CCOc1ccc(C(C(=O)NC2CCCCC2)N(C(=O)Cc2cccs2)c2ccc(-n3cnnn3)c(OC)c2)cc1 (centres undefined),.,.,3.3,.,/,.
C=CCNCCCCOc1c(Cl)cc(C)cc1Br,.,.,.,99,.,.
COc1cc(/C=N/n2cnnc2)ccc1OCc1ccc(C)cc1,.,.,.,96,.,.
CCOC(=O)c1sc(=S)n(-c2ccc(Cl)cc2)c1SC,/,.,.,.,.,.
Cc1cccc(OCC(=O)N2CCN(S(C)(=O)=O)CC2)c1,.,.,/,.,/,/
COCCCNCCCCOc1ccc(OCc2ccccc2)cc1,.,.,/,99.4,/,/
CCOc1ccc(NC(=O)C(C)SC(N)=O)cc1 (centres undefined),.,.,.,.,.,.
COc1cccc(/C=N/Nc2ncnc3scc(-c4ccccc4)c23)c1O,?,.,.,100,.,.
O=S(=O)(c1ccc(Cl)c(NC(=S)N/N=C/c2c(F)cccc2F)c1)N1CCOCC1,.,.,.,.,/,.
CC(C)(C)S(=O)(=O)c1nc2ccccc2s1,.,.,.,.,.,.
C/C(=N\NC(=O)C1CC1c1ccccc1)c1cccs1 (centres undefined),.,.,.,.,.,.
O=C(/C=C/c1ccc(F)cc1)NC(=S)Nc1ccccc1C(=O)NC1CCCCC1,/,.,.,.,.,.
O=C(O)c1ccc(N2C(=O)C3ON(c4ccccc4)C(c4ccccc4F)C3C2=O)cc1 (centres undefined),.,.,.,.,/,.
Cc1ccc(Cn2cccc(NC(=O)NC3CCCCC3)c2=O)cc1,.,.,.,85.8,.,.
CCn1c(NC(=O)c2ccco2)c(-c2ccccc2Cl)c(=O)c2ccccc21,.,.,.,.,90,.
COC(=O)c1ccc(NC2=C(Cl)C(=O)OC2OC(=O)c2ccccc2)cc1 (centres undefined),.,.,/,.,.,/
Cc1ccc(C)c(-c2[nH]ncc2CN2CCCC(CO)(Cc3ccccc3C)C2)c1 (centres undefined),.,.,/,72.9,/,/
O=S(Cc1ccc(Br)cc1)Cc1nnc(SCc2c(Cl)cccc2Cl)n1-c1ccccc1 (centres undefined),.,.,.,96.0,.,.
COc1ccccc1OCC(=O)/C=C1/N(C)c2ccccc2C1(C)C,.,.,/,56.7,/,/
CCS(=O)(=O)N1CCN=C1SCc1cccnc1,/,.,/,.,.,/
N#C/C(C(=O)N1CCOCC1)=c1\s/c(=C/c2ccncc2)c(=O)n1-c1ccccc1,.,/,/,/,/,/
COc1cccc(OCc2nnc(SCC(=O)OCc3ccccc3)o2)c1,.,.,.,.,.,.
COc1ccc(N(CC(O)Cn2c3ccccc3c3ccccc32)S(=O)(=O)c2ccccc2)cc1 (centres undefined),.,.,.,.,.,.
CC(C)=CCCC(C)N(C=O)C(C)CCC=C(C)C (centres undefined),/,.,/,.,.,/
CS(=O)(=O)c1ccc(Sc2nc3ccccc3s2)c([N+](=O)[O-])c1,.,.,.,80.0,/,.
Cc1ccc(-c2csc(NC(=S)NC(=O)c3ccco3)n2)cc1,.,.,.,.,.,.
Cc1nn(C2CCS(=O)(=O)C2)c(Cl)c1/C=C/C(=O)OCC(=O)Nc1ccccc1OC(F)F (centres undefined),/,.,.,50.9,65.7,.
Cc1cccc2cc(CN(CC3CCCO3)C(=O)NC3CCCCC3)c(=O)[nH]c12 (centres undefined),.,.,.,.,.,.
Cc1cccc2c(N=Nc3ccc(S(=O)(=O)Nc4ccc(Cl)cc4)cc3[N+](=O)[O-])c(O)[nH]c12,.,.,/,53.1,.,/
Cc1ccc(-c2csc(NC(=O)CCNC(=O)c3ccc(Cl)cc3)n2)cc1,.,.,/,.,/,/
